Records with an inconclusive call do not appear. The source made the active and inactive calls. The calls were made as follows: active = hit-call score of the fitted dose curve at least 0.9, where 1 is the maximum; inconclusive = response in the unintended direction; inactive = score below 0.9.
Each compound was assayed against Nuclear receptor subfamily 1 group I member 3 (Homo sapiens) (UniProt Q14994) (assay: ATG_CAR_TRANS: Attagene TRANS-FACTORIAL HepG2 Assay for human Constitutive Androstane Receptor (CAR) (AID 2282969;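 also: activators raise reporter mRNA above DMSO so AC50 marks induction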)). Conditions: HepG2 Attagene TRANS-FACTORIAL CAR reporter.
Chain of Nuclear receptor subfamily 1 group I member 3 (Homo sapiens) (Q14994 whole entry, looked up): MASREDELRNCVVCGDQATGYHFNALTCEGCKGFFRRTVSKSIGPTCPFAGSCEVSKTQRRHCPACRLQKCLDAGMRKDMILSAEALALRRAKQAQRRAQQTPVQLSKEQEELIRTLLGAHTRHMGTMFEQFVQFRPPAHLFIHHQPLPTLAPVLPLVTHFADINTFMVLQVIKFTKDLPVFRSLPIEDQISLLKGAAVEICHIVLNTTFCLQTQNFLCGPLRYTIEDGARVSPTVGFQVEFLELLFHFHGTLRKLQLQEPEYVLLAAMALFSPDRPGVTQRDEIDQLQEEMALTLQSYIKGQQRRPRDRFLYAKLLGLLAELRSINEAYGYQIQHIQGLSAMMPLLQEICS
Method: ATG_TRANS is a cell-based, multiplexed-readout assay that uses HepG2, a human liver cell line, with measurements taken at 24 hours after chemical dosing in a 24-well plate.ATG_CAR_TRANS is one of 30 assay component(s) measured or calculated from the ATG_TRANS assay. It is designed to make measurements of mRNA induction, a form of inducible reporter, as detected with fluorescence intensity signals by Reverse transcription polymerase chain reaction (RT-PCR) and Capillary electrophoresis technology.Data from the assay component ATG_CAR_TRANS was analyzed into 1 assay endpoint. This assay endpoint, ATG_CAR_TRANS, was analyzed in the positive analysis fitting direction relative to DMSO as the negative control and baseline of activity. Using a type of inducible reporter, measures of mRNA for gain-of-signal activity can be used to understand the reporter gene at the transcription factor-level as they relate to the gene NR1I3. Furthermore, this assay endpoint can be referred to as a primary readout, because this assay has produced multiple assay endpoints where this one serves a reporter gene function. To generalize the intended target to other relatable targets, this assay endpoint is annotated to the nuclear receptor intended target family, where the subfamily is non-steroidal.
Human liver HepG2 cells are transiently transfected with multiple reporter transcription units (MRTUs) in 6-well plates using FuGene 6 reagent (Roche; 3 ml FuGene/1 mg DNA). The MRTU constructs are regulated by a cis-regulating element (promoter). […] A major difference between the CIS and TRANS system is that in CIS activities of endogenous TFs are measured, whereas the TRANS assay evaluates changes in activities of exogenous, chimeric NR-Gal4 proteins. […] At the end of 24 hour incubation, total RNA was isolated using TriZol reagent (Invitrogen). The isolated RNA is then reverse-transcribed using oligo(dT) primer and Mo-MLV reverse transcriptase (Invitrogen) with DNAse I (Ambion) treatment for 30 min. The one-tenth of the produced cDNA was amplified by PCR using Taq DNA polymerase (Invitrogen) and two reporter sequence-specific primers. The PCR products were fluorescently labeled by primer extension with 6-arboxyfluorescein (6-FAM) 5'-labeled reporter sequence-specific primer (2 min at 95 C, 20 s at 68 C and 10 min at 72 C) and these products were digested with 5U of HpaI (New England Biolabs) for 2h at 37 C. The fragments were purified using Qiaquick PCR columns (Qiagen), analyzed on an ABI 3130xL genetic analyzer (Applied Biosystems) with peak positions identified by using a set of X-rhodamine (ROX)-labeled MapMarker1000 molecular weight standards (BioVentures). The raw capillary electrophoresis data was processed using Attagraph software (Attagene).
For `CCc1cccc(C)c1N(C(=O)CS(=O)(=O)O)C(C)COC` (stereo not given), the outcome was “inactive”.
In the case of `CCCC(CC)c1ccccc1` (stereo not given), the outcome is reported as “inactive”.
For `O=c1c(O)c(-c2ccc(O)cc2O)oc2cc(O)cc(O)c12`, the outcome was “inactive”.
For `O=C(O)CC(C(=O)O)S(=O)(=O)O` (stereo not given), the outcome was “inactive”.
`CC(=O)CC(=O)Nc1ccccc1C` was tested, and the outcome was “inactive”.
With `CCCCOC(=O)CCC(C)=O` the outcome was “inactive”.
With `Nc1cccc(N)n1` the outcome was “inactive”.
`COC(OC)(C(=O)c1ccccc1)c1ccccc1` was tested, and the outcome was “inactive”.
With `CCOC(=O)CC(=O)c1ccccc1` the outcome was “inactive”.
In the case of `CC(C)c1cccc(C(C)C)c1N`, the outcome is reported as “inactive”.
In the case of `COC(Cc1ccccc1)OC`, the outcome is reported as “inactive”.
`CCOc1ccc(NC(N)=O)cc1` was tested, and the outcome was “inactive”.
In the case of `CC(C)CC(=O)OCc1ccccc1`, the outcome is reported as “inactive”.
In the case of `[Cl][Sc]([Cl])[Cl]`, the outcome is reported as “inactive”.
With `C=C(C)C(=O)OCCCCCCCCCCCC` the outcome was “inactive”.
With `CCCCCCOc1ccc(N)cc1` the outcome was “inactive”.
For `C=C(C)C(=O)OCC(O)COc1ccc(C(C)(C)c2ccc(OCC(O)COC(=O)C(=C)C)cc2)cc1` (stereo not given), the outcome was “inactive”.
In the case of `O=S(=O)(O)c1ccc(N=Nc2c(O)ccc3ccccc23)cc1`, the outcome is reported as “inactive”.
`CCCCOCC(C)O` (stereo not given) was tested, and the outcome was “inactive”.
For `C=CC(=O)OCC(C)OCC(C)OCC(C)OC(=O)C=C` (stereo not given), the outcome was “inactive”.
With `CO[Si](C)(C)OC` the outcome was “inactive”.
With `Oc1ccc(-c2ccccc2)c(Cl)c1` the outcome was “inactive”.
In the case of `CCCCC(C=O)CC` (stereo not given), the outcome is reported as “inactive”.
For `CC1CCC(=O)C1=O` (stereo not given), the outcome was “inactive”.
For `CC(C)(c1ccccc1)c1ccc(Nc2ccc(C(C)(C)c3ccccc3)cc2)cc1`, the outcome was “inactive”.
In the case of `CC(=O)CCC1=C(C)CCCC1(C)C`, the outcome is reported as “inactive”.
With `O=C1CCCN1C1CCCCC1` the outcome was “inactive”.
In the case of `CC1=CC(C)C(C=O)CC1` (stereo not given), the outcome is reported as “inactive”.
In the case of `CN(C)c1ccc2nc3ccc(=[N+](C)C)cc-3sc2c1`, the outcome is reported as “inactive”.
With `CC(Cl)COP(=O)(OCC(C)Cl)OCC(C)Cl` (stereo not given) the outcome was “inactive”.
`Cc1ccc2c(c1)CCCN2` was tested, and the outcome was “inactive”.
`COc1cc(C)ccc1O` was tested, and the outcome was “inactive”.
With `c1ccc2c(c1)[nH]c1ccccc12` the outcome was “inactive”.
With `Cn1ccnc1` the outcome was “inactive”.
`C=CCOC(=O)c1ccc(C(=O)OCC=C)c(C(=O)OCC=C)c1` was tested, and the outcome was “inactive”.
With `CC1(C)[C@@H]2CC[C@@]1(C)C(=O)C2` the outcome was “inactive”.
`Nc1nc(N)nc(-c2ccccc2)n1` was tested, and the outcome was “inactive”.
In the case of `CCCSSCCC`, the outcome is reported as “inactive”.
For `C=C(C)C1CC=C(C)CC1` (stereo not given), the outcome was “inactive”.
`Cc1cccc(C(C)(C)C)c1O` was tested, and the outcome was “inactive”.

Source: PubChem BioAssay (EPA / NIEHS)
